For 28 compounds, Potency, outcome and max response results are on record in PubChem BioAssay (NCATS).

Results filed as inconclusive are left out. Values without a mark were called inactive. Active and inactive are the calls of the source. Calls follow the shape of the dose curve; as a rule, active = well fitted inhibition curve with a large enough effect; inconclusive = small, poorly fitted or top-dose-only effect; inactive = flat fitted curve, though single readings scatter.

The test system of one test is MCC-13. In words: qHTS assay to identify novel small-molecules to repurpose for Merkel cell carcinoma treatment (AID 1296009). As to conditions: MCC and control cell lines, CellTiter-Glo viability, 72 h; series mostly up to 46 µM. The method in brief:
(§1)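 72 hr, 37 degree celsius; NPC 8-pt / MIPE 11-pt dose response; compound pinned in DMSO; CellTiter-Glo, 10 min RT, luminescence; normalized to no-cell and DMSO controls.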

Another test deals with MCC-26. The test is described as above. As to conditions: MCC and control cell lines, CellTiter-Glo viability, 72 h; series mostly up to 46 µM. The method in brief: as §1
In the next test the test system is MKL-1. The test is described as above. The settings on record: MCC and control cell lines, CellTiter-Glo viability, 72 h; series mostly up to 46 µM. The method in brief: as §1
The next test relates to HEK293T. The description is as above. As to conditions: MCC and control cell lines, CellTiter-Glo viability, 72 h; at 44.8 µM (top of the series) unless noted. The method in brief:
as §1

The next test deals with HACAT. Described as above. As to conditions: MCC and control cell lines, CellTiter-Glo viability, 72 h; at 44.8 µM (top of the series) unless noted. The method in brief: as §1
The next test has as its system KB-3-1. In words: Cytotoxic Profiling of Annotated Libraries Using Quantitative High-Throughput Screening (AID 1296008). As to conditions: Five cell lines viability, CellTiter-Glo ATP luminescence, 48-72 h; max response: active compounds read low. The method in brief: (§2)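 Cytotoxicity was measured as CellTiter-Glo ATP luminescence, read after 10 min at room temperature. Compound treatment of the cells lasted 48 or 72 hr at 37 degrees Celsius in a qHTS format.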

A further test has as its system NIH3T3. The description is as above. The settings on record: Five cell lines viability, CellTiter-Glo ATP luminescence, 48-72 h; max response: active compounds read low. The method in brief:
as §2
% is scaled to controls: 0 for no effect and ±100 for the full control effect; potency is read from the fitted curve at half-maximal effect.
Also: nearly all actives have a fitted effect of over 60% in size.

Consider `CC(Cc1cccc(C(F)(F)F)c1)NCCOC(=O)c1ccccc1` (centres undefined), for which the Potency entry in the test with MCC-13, in the test with MCC-26 and in the test on MKL-1 was “inactive” throughout.
For `Cc1cccn2c(=O)c(-c3nnn[nH]3)cnc12`, the outcome in the test on HEK293T is “inactive [at 17.4 µM]”. Further, the Potency result in the test on MCC-13, in the test on MCC-26 and with MKL-1 was “inactive” in each case.
For the compound `NCCCC[C@H](N[C@@H](CCc1ccccc1)C(=O)O)C(=O)N1CCC[C@H]1C(=O)O`, the call in the test on HEK293T was inactive. In addition, the Potency result with MCC-13, in the test with MCC-26 and in the test with MKL-1 was “inactive” in each case.
Consider `NC(=O)c1cc[n+](CC2=C(C(=O)[O-])N3C(=O)[C@@H](NC(=O)Cc4cccs4)[C@H]3SC2)cc1`, for which the Potency entry with MCC-13, in the test on MCC-26 and with MKL-1 was “inactive” in each case.
On to `CCCCC1=NC2(CCCC2)C(=O)N1Cc1ccc(-c2ccccc2-c2nn[nH]n2)cc1`, for which the outcome in the test with HACAT and with HEK293T was inactive. Besides, the Potency result in the test with MCC-13, in the test with MCC-26 and in the test on MKL-1 was “inactive” throughout.
With `Nc1ccc(C(=O)Nc2ccccc2N)cc1`, the max response with KB-3-1 was -27.7%. The Potency in the test with MKL-1 is 18.8 µM (active).
With `Cc1c(F)c(N2CCNC(C)C2)cc2c1c(=O)c(C(=O)O)cn2C1CC1` (centres undefined), the compound was called inactive with HEK293T. In addition, the Potency result with MCC-13, in the test on MCC-26 and with MKL-1 was “inactive” throughout.
As to `CCN1CCC[C@H]1CNC(=O)c1c(OC)ccc(Br)c1OC`, the outcome in the test on HEK293T was inactive. Also, the Potency entry in the test on MCC-13, in the test on MCC-26 and in the test on MKL-1 was “inactive” in each case.
`OC[C@@H](O)[C@@H](O[C@@H]1O[C@H](CO)[C@H](O)[C@H](O)[C@H]1O)[C@H](O)[C@@H](O)CO`: the Potency result in the test with MCC-13, with MCC-26 and in the test with MKL-1 was “inactive” throughout.
`CC(=O)Oc1ccc(C(=C2CCCCC2)c2ccc(OC(C)=O)cc2)cc1`: the result in the test with HACAT was inactive. For the same compound, the Potency entry in the test with MCC-13, with MCC-26 and in the test with MKL-1 was “inactive” in each case.
`Nc1nc2ncc(CNc3ccc(C(=O)N[C@@H](CCC(=O)O)C(=O)O)cc3)nc2c(=O)[nH]1`: in the test on HEK293T, the compound was classed as inactive. In addition, the Potency entry with MCC-13, in the test with MCC-26 and in the test on MKL-1 was “inactive” in each case.
Regarding `CCCSS/C(CCO)=C(\C)N(C=O)Cc1cnc(C)nc1N`, the max response in the test on KB-3-1 was 33.8%. For the same compound, the Potency is 26.6 µM (active) in the test with MCC-26 and 21.1 µM (active) with MKL-1.
For the compound `CC(C)(CO)[C@@H](O)C(=O)NCCCO`, the Potency result in the test with MCC-13, in the test on MCC-26 and with MKL-1 was “inactive” in each case.
Take `NC(=O)CC[C@@H]1NC(=O)[C@H](Cc2ccccc2)NC(=O)[C@H](Cc2ccc(O)cc2)NC(=O)CCSSC[C@@H](C(=O)N2CCC[C@H]2C(=O)N[C@@H](CCCN=C(N)N)C(=O)NCC(N)=O)NC(=O)[C@H](CC(N)=O)NC1=O`: the Potency entry in the test with MCC-13, in the test with MCC-26 and in the test on MKL-1 was “inactive” in each case.
Consider `N[C@@H](CCC(=O)N[C@@H](CS)C(=O)NCC(=O)O)C(=O)O`, for which, in the test with HACAT, the outcome is “inactive [at 17.4 µM]”. The Potency result in the test with MCC-13, in the test with MCC-26 and in the test with MKL-1 was “inactive” in each case.
Turning to `CCOC(=O)/C=C(C)/C=C/C=C(C)/C=C/c1c(C)cc(OC)c(C)c1C`, in the test with HACAT, the outcome was inactive. Further, the Potency result in the test with MCC-13 and in the test on MCC-26 was “inactive” in each case.
For `CC1=C(C(=O)OC(C)C)C(c2cccc([N+](=O)[O-])c2)C(C(=O)OC2CN(C(c3ccccc3)c3ccccc3)C2)=C(N)N1` (centres undefined), the results for the Potency in the test on KB-3-1 and in the test with MKL-1 were 18.4 µM (active) and 21.1 µM (active), respectively.
Regarding `CCCCCCCCCCCCCCCCOP(=O)([O-])OCC[N+](C)(C)C`, the Potency result in the test on MCC-13 and with MCC-26 was “inactive” each time.
Consider `NCCc1ccn[nH]1`, for which the compound was called inactive in the test on HACAT. In addition, the Potency entry with MCC-13, in the test with MCC-26 and with MKL-1 was “inactive” each time.
As for `C[C@]12C=CC(=O)C=C1CC[C@@H]1[C@@H]2[C@@H](O)C[C@@]2(C)[C@H]1CC[C@]2(O)C(=O)CO`, the result with NIH3T3 was inactive.
For `C[C@@H]1CN(CCCn2c3ccccc3c3ccccc32)C[C@H](C)N1`, in the test with KB-3-1, the max response is 0.54%. Besides, the Potency entry in the test on MCC-26 is “inactive”.
Consider `CCOC(=O)n1ccn(C)c1=S`, for which the Potency result in the test on MCC-13, in the test with MCC-26 and in the test with MKL-1 was “inactive” each time.
For `CC(=O)CC(c1ccc([N+](=O)[O-])cc1)c1c(O)c2ccccc2oc1=O` (centres undefined), the compound was classed as inactive in the test on HACAT. The Potency entry in the test on MCC-13, with MCC-26 and in the test on MKL-1 was “inactive” each time.
For the compound `CC[C@@H](CO)NCCN[C@@H](CC)CO`, in the test on HEK293T, the result was inactive. Moreover, the Potency entry with MCC-13, in the test with MCC-26 and in the test with MKL-1 was “inactive” each time.
Take `CC(C)(Oc1ccc(Cl)cc1)C(=O)O`: the Potency entry in the test on MCC-13, in the test on MCC-26 and with MKL-1 was “inactive” each time.
`COc1ccc(OC)c(C(O)CNC(=O)CN)c1` (centres undefined): the compound was classed as inactive in the test on HACAT. In addition, the Potency result in the test on MCC-13, in the test with MCC-26 and in the test on MKL-1 was “inactive” in each case.
With `NCCC(O)(P(=O)(O)O)P(=O)(O)O`, the compound was called inactive with HACAT. The Potency entry with MCC-13, in the test on MCC-26 and with MKL-1 was “inactive” each time.
On to `Nc1ccc(C(=O)O)cc1`, for which the outcome in the test on HACAT and in the test on HEK293T was inactive. In addition, the Potency entry in the test with MCC-13, in the test with MCC-26 and in the test with MKL-1 was “inactive” in each case.
